The values that follow come from ChEMBL document CHEMBL2218924, “A broad activity screen in support of a chemogenomic map for kinase signalling research and drug discovery” (Biochem J, 2013).

Assay [1] concerns the target Serine/threonine-protein kinase PLK3 (Homo sapiens) (UniProt Q9H4B4). Conditions: at 1 µM; call rule not given here.
For assay [2] the target is unchanged. Conditions: at 10 µM.
Assay [3] concerns the target T1, cAMP-dependent protein kinase catalytic subunit PRKX (Homo sapiens) (UniProt P51817).
T1 sequence (whole entry): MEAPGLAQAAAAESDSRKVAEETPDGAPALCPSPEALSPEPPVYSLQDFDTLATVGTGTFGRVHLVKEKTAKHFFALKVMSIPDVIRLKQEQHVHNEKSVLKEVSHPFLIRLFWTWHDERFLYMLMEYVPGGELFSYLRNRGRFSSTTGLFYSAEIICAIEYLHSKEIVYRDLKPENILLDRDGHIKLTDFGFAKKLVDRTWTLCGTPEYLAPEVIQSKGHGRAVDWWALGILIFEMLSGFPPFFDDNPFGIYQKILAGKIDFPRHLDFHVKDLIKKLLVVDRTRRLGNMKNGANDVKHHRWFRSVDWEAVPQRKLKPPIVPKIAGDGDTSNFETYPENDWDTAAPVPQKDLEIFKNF
Conditions: at 1 µM.

In assay [4] the target is T1, cAMP-dependent protein kinase catalytic subunit PRKX (Homo sapiens). Conditions: at 10 µM.
Assay [5] deals with Protein-tyrosine kinase 2-beta (Homo sapiens) (UniProt Q14289). Conditions: at 1 µM.
The target is the same in assay [6]. The note with it: at 10 µM.
Assay [7] has as its target Receptor-interacting serine/threonine-protein kinase 2 (Homo sapiens) (UniProt O43353). Conditions: at 1 µM.
Assay [8] shares this target. Conditions: at 10 µM.
Assay [9] concerns the target Rho-associated protein kinase 1 (Homo sapiens) (UniProt Q13464). Conditions: at 1 µM.
Assay [10] has the same target. The note with it: at 10 µM.
For assay [11], the target named is Rho-associated protein kinase 2 (Homo sapiens) (UniProt O75116). The note with it: at 1 µM.
Assay [12] has the same target. The note with it: at 10 µM.
Assay [13] addresses Proto-oncogene tyrosine-protein kinase receptor Ret (Homo sapiens) (UniProt P07949). Conditions: at 1 µM.
Assay [14] shares this target. Conditions: at 10 µM.
Assay [15] addresses Macrophage-stimulating protein receptor (Homo sapiens) (UniProt Q04912). Conditions: at 1 µM.
For assay [16] the target is unchanged. The note with it: at 10 µM.
The target in assay [17] is Proto-oncogene tyrosine-protein kinase ROS (Homo sapiens) (UniProt P08922). Conditions: at 1 µM.
For assay [18] the target is unchanged. Conditions: at 10 µM.
For assay [19], the target named is T2, Tyrosine-protein kinase receptor TYRO3 (Homo sapiens) (UniProt Q06418).
T2 sequence (whole entry): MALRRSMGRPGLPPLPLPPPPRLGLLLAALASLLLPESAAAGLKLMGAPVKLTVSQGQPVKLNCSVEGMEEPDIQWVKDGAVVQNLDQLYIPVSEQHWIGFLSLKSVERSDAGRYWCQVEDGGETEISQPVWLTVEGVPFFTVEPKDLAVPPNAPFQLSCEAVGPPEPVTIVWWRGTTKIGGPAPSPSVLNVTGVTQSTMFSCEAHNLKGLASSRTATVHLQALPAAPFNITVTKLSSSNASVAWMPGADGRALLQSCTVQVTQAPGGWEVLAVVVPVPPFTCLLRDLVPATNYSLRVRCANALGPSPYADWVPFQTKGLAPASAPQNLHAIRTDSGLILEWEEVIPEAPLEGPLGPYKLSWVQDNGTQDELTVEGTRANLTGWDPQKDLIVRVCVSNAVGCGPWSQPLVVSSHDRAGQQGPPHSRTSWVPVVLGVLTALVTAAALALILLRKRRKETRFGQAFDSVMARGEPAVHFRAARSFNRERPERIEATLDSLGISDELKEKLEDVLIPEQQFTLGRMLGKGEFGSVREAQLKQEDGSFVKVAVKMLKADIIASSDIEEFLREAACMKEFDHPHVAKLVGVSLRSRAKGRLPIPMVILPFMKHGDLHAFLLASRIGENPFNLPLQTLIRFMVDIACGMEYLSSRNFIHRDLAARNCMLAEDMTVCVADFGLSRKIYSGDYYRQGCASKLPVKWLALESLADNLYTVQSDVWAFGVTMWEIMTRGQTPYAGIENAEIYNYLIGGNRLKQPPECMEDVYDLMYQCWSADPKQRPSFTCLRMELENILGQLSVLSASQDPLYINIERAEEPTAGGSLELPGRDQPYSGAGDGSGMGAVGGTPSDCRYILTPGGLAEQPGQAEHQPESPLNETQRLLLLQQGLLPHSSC
The note with it: at 1 µM.

Assay [20] addresses T2, Tyrosine-protein kinase receptor TYRO3 (Homo sapiens). The note with it: at 10 µM.

Sequence of Macrophage-stimulating protein receptor (Homo sapiens) (Q04912 25-304 limits assumed): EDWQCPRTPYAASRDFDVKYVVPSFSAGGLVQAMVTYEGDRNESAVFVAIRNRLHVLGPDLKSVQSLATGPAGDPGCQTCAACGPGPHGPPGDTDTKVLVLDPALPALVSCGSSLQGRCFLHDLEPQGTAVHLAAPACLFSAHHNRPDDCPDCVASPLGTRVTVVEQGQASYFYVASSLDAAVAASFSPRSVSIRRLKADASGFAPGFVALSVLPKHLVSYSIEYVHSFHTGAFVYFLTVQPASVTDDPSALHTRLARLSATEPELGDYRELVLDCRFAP
Sequence of Macrophage-stimulating protein receptor (Homo sapiens) (Q04912 310-1400 limits assumed): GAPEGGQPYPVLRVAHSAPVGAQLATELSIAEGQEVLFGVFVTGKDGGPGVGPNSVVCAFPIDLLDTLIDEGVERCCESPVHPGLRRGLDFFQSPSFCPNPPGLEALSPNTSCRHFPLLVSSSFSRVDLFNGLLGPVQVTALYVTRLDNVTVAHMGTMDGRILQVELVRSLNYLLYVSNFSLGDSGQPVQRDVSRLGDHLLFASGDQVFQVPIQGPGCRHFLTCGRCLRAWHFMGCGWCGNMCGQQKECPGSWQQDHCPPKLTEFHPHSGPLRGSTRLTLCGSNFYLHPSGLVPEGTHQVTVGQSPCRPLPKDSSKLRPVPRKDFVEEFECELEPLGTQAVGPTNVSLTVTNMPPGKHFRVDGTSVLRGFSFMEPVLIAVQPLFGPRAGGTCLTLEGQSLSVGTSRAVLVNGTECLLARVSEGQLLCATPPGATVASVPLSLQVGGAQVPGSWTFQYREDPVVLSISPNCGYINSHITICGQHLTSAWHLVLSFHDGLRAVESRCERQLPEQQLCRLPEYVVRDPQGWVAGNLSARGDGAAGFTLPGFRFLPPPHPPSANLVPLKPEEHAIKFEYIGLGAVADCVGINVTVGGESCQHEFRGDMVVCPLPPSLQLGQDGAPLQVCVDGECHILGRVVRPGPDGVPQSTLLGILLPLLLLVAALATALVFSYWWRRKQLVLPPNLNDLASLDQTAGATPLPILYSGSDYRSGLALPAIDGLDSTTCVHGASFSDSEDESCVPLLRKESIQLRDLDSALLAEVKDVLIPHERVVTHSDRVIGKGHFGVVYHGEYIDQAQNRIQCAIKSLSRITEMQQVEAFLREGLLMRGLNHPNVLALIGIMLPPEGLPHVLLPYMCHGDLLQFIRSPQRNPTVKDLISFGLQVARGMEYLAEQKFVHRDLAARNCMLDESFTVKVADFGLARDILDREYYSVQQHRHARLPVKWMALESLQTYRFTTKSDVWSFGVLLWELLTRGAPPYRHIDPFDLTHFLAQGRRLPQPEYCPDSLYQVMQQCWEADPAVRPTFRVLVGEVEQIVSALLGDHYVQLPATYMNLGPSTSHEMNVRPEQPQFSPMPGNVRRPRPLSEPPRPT
Sequence of Protein-tyrosine kinase 2-beta (Homo sapiens) (Q14289 whole entry, looked up): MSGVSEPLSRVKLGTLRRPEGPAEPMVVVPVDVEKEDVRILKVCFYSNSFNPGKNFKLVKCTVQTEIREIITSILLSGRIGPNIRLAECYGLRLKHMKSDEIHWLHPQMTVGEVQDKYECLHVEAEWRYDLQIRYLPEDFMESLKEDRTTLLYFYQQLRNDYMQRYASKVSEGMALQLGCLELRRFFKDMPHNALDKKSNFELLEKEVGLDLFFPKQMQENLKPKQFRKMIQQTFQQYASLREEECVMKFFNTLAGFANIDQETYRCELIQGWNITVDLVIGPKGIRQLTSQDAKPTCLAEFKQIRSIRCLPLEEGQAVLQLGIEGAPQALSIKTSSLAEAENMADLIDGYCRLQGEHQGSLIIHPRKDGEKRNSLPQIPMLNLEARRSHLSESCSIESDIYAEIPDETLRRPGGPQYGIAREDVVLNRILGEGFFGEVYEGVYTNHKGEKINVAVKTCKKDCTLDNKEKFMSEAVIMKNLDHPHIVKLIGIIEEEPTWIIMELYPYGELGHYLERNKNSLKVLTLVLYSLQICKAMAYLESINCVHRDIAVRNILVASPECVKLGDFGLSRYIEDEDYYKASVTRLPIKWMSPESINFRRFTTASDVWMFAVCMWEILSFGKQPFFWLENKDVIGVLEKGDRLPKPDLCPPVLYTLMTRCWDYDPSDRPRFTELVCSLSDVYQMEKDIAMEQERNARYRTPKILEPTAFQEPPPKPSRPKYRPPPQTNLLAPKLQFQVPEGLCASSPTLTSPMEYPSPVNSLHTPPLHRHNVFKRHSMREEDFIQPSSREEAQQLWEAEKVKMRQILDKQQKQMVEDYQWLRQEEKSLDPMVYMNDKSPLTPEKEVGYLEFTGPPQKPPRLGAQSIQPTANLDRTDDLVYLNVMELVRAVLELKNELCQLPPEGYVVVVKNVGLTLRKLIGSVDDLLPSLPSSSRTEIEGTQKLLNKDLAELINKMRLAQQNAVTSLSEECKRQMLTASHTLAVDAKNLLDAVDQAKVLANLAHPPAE
Sequence of Rho-associated protein kinase 2 (Homo sapiens) (O75116 whole entry, looked up): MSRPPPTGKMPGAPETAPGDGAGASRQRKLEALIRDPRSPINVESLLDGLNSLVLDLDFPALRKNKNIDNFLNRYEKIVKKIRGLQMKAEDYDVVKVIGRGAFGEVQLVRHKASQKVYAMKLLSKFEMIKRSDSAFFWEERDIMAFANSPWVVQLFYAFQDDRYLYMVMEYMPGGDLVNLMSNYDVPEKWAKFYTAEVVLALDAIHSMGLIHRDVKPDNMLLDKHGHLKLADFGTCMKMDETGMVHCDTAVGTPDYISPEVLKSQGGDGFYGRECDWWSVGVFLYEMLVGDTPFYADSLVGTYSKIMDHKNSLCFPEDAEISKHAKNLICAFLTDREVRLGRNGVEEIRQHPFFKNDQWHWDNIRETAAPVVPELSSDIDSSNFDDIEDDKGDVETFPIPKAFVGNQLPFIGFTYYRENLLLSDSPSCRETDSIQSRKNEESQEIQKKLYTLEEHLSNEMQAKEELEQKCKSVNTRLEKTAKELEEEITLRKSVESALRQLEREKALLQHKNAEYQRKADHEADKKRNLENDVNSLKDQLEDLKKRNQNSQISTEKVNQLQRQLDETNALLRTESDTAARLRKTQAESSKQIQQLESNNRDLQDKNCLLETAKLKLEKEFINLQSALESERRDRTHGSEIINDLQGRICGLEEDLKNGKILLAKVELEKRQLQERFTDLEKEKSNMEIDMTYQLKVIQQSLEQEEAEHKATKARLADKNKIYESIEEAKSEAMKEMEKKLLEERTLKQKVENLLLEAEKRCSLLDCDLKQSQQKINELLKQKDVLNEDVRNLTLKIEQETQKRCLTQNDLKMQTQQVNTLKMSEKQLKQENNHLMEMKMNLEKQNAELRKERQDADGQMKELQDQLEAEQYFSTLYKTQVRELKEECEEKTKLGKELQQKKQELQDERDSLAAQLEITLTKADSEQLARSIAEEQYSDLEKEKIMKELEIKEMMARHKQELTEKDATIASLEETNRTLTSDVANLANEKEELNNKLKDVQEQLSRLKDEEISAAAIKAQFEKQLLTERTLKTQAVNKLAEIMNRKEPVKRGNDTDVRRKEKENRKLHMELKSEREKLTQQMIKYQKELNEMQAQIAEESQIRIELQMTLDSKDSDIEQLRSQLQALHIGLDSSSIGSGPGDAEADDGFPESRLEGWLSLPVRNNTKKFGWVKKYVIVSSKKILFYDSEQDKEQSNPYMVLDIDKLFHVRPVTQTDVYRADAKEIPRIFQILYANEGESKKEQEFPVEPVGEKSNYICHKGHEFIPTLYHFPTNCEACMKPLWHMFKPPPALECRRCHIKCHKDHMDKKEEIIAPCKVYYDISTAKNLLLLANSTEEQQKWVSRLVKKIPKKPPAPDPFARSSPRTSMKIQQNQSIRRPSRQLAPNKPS
Sequence of Serine/threonine-protein kinase PLK3 (Homo sapiens) (Q9H4B4 whole entry, looked up): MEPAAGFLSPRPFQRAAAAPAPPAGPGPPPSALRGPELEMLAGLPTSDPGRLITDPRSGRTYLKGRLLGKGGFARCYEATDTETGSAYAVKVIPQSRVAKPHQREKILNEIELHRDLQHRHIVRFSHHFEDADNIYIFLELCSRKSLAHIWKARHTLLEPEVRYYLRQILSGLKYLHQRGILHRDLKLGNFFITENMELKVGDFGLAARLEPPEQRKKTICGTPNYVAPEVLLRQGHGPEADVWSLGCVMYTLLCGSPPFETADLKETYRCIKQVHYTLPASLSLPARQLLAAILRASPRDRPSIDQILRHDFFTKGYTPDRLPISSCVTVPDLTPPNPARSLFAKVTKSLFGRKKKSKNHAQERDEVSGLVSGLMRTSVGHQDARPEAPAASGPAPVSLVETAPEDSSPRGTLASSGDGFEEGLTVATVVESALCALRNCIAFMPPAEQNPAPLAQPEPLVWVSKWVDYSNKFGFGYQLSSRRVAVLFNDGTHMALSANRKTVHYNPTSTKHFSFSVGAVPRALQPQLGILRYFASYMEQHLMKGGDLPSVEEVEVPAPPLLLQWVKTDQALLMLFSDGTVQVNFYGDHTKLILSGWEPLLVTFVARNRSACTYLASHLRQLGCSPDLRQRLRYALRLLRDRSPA
Sequence of Receptor-interacting serine/threonine-protein kinase 2 (Homo sapiens) (O43353 whole entry): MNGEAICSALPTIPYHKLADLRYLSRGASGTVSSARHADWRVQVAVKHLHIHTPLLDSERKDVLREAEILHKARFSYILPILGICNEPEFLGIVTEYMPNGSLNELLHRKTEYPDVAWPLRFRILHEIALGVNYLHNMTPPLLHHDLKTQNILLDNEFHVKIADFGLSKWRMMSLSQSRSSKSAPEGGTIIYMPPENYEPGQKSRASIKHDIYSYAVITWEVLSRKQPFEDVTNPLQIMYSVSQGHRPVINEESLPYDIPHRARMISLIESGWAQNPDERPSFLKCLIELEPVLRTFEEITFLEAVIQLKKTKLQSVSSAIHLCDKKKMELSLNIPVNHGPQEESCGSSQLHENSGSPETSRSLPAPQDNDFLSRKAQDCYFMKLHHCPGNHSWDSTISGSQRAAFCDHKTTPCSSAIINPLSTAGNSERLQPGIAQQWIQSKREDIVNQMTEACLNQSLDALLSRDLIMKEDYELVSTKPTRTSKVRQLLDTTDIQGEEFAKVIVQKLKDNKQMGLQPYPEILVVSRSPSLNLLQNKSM

Take `Cc1nc2cc3nc(-c4cccs4)cnc3cc2n1C`: the residual activity in assay [1] is 101% (inactive); in [2], 105%; in assay [3], 108%; in assay [4] it was 101%; in assay [5], 123%; in [6], 87%. Besides, the residual activity in [7] was determined as 84%; in assay [8], 49%; in [9] it was 102%; in assay [10], 107%; in assay [11], 113%; in assay [12] it was 93%. Also, the residual activity in assay [13] worked out at 65%; in assay [14], 35%; in [15] it was 106%; in [16], 97%; in [17], 109%; in assay [18] it was 112%. Further, the results for the residual activity in assay [19] and in [20] were 98% and 79%, respectively.

Take `Cc1ccc(NC2=CC(=O)c3sc(C)nc3C2=O)cc1`: the residual activity is 97% (inactive) in [1]; 91% in assay [2]; 102% in assay [3]; 97% in assay [4]; 108% in [5]; 102% in assay [6]. For the same molecule, the residual activity is 81% in [7]; 89% in [8]; 117% in assay [9]; 102% in assay [10]; 87% in assay [11]; 90% in assay [12]. The residual activity in assay [13] was 109%; in assay [14], 97%; in assay [15], 79%; in assay [16] it was 81%; in [17], 101%; in assay [18], 88%. In addition, the residual activity was 98% in [19] and 101% in [20].

As to `CCOc1cc2ncnc(Nc3cccc(Br)c3)c2cc1OCC`, the residual activity in assay [1] was 87% (inactive); in assay [2], 100%; in assay [3] it was 98%; in [4], 78%; in assay [5] it was 110%; in assay [6], 58%. For the same molecule, the residual activity in assay [7] stood at 24%; in assay [8], 12%; in assay [9] it was 94%; in [10] it was 95%; in [11], 91%; in [12] it was 70%. Besides, the residual activity in assay [13] is 30%; in assay [14], 1%; in assay [15], 101%; in assay [16], 57%; in assay [17], 103%; in [18], 100%. In addition, the residual activity in [19] worked out at 51%; in assay [20] it was 16%.

On to `Cn1cc(/C=C2\C(=O)Nc3ccc(S(N)(=O)=O)cc32)c2ccccc21`, for which the residual activity in [1] was 100% (inactive); in [2], 99%; in assay [3] it was 88%; in assay [4], 59%; in [5] it was 22%; in assay [6], 5%. For the same molecule, the residual activity in assay [7] was 52%; in assay [8], 51%; in [9], 92%; in assay [10], 87%; in assay [11], 37%; in assay [12], 13%. Moreover, the residual activity came out at 1% in assay [13]; 1% in assay [14]; 94% in assay [15]; 82% in [16]; 98% in assay [17]; 109% in assay [18]. Also, the residual activity in assay [19] turned out to be 67%; in [20], 53%.

Take `O=c1c2ccccc2[nH]c(=S)n1CCN1CCC(=C(c2ccc(F)cc2)c2ccc(F)cc2)CC1`: the residual activity was 98% (inactive) in assay [1]; 89% in assay [2]; 87% in assay [3]; 52% in assay [4]; 136% in assay [5]; 91% in assay [6]. Besides, the residual activity in assay [7] came out at 100%; in assay [8], 101%; in assay [9], 114%; in assay [10], 127%; in [11], 109%; in assay [12], 86%. For the same molecule, the residual activity in assay [13] amounted to 104%; in assay [14], 108%; in [15], 72%; in [16] it was 78%; in [17], 98%; in assay [18], 99%. The residual activity is 82% in assay [19] and 102% in [20].

Consider `CC(C)n1cnc2/c(=N/c3cccc(Cl)c3)nc(NCCO)[nH]c21`, for which the residual activity is 93% (inactive) in [1]; 57% in [2]; 82% in assay [3]; 65% in assay [4]; 56% in assay [5]; 18% in assay [6]. Also, the residual activity amounted to 77% in [7]; 68% in [8]; 113% in [9]; 82% in [10]; 83% in [11]; 66% in assay [12]. Further, the residual activity worked out at 93% in [13]; 40% in [14]; 74% in assay [15]; 70% in [16]; 77% in assay [17]; 63% in assay [18]. Moreover, the results for the residual activity in assay [19] and in assay [20] were 118% and 51%, respectively.

Turning to `Nc1nc(Nc2ccc(S(N)(=O)=O)cc2)nn1C(=S)Nc1c(F)cccc1F`, the residual activity is 90% (inactive) in assay [1]; 91% in assay [2]; 44% in assay [3]; 7% in [4]; 4% in [5]; 1% in assay [6]. Further, the residual activity was determined as 16% in assay [7]; 29% in assay [8]; 6% in [9]; 1% in assay [10]; 0% in assay [11]; 1% in assay [12]. Further, the residual activity was 2% in assay [13]; -1% in assay [14]; 7% in [15]; 2% in assay [16]; 70% in assay [17]; 16% in assay [18]. The figures for the residual activity in [19] and in assay [20] were 14% and -1%, respectively.
